The values below come from PubChem BioAssay.

A number with no mark means an inactive call. Calls of active or inactive are those of the source.

Dihydroorotate dehydrogenase (quinone), mitochondrial (Plasmodium falciparum (isolate 3D7)), sequence (Q08210 whole entry, looked up): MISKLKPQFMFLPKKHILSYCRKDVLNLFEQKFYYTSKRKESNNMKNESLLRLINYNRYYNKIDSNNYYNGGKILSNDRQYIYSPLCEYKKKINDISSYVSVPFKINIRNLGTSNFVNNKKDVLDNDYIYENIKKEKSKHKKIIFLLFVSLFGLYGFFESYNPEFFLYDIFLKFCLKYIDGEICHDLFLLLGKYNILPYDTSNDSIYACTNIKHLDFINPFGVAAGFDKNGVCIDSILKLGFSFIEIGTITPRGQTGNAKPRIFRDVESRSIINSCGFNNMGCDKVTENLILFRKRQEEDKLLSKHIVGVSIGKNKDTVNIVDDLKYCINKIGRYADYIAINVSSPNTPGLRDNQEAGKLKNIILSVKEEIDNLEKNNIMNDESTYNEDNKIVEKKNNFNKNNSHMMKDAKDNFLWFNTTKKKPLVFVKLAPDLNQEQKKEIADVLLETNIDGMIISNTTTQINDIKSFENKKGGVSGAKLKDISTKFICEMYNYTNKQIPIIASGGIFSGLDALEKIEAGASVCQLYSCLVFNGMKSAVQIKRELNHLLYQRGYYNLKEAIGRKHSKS

The assay concerns the target Dihydroorotate dehydrogenase (quinone), mitochondrial (Plasmodium falciparum (isolate 3D7)) (UniProt Q08210). As to the kind of experiment: inhibition of P. falciparum DHODH – biochemical, C-terminal His tag, absorbance 600 nm, primary screen (AID 1175).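 Further: recombinant parasite enzyme with a five histidine tag at its C terminus; test concentration not given here.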 Particulars: PfDHODH enzyme, DCIP absorbance 600 nm; higher = more signal, called active from +8 up or from −8 down.
For the compound `C[C@@H]1NC(=O)[C@@H](C)COC(=O)[C@H](C)NC(=O)[C@@H](C)COC1=O`, the composite z-score was -3.05.
Consider `C[n+]1ccc(-c2ccc(CO)cc2)cc1`, for which the composite z-score was -10 (active).
In the case of `O=C1C[C@@H](O)[C@@H](O)[C@@H]2[C@@H]3C(=O)N(C[C@@H]4CCCO4)C(=O)[C@@H]3CC[C@H]12` it was 0.602.
Take `CCN1C(=O)[C@@H]2[C@H]3C(=CC[C@@H]2C1=O)C1(OCCCO1)[C@H]1O[C@H]1[C@H]3O`: the composite z-score was -18.3 (active).
Next, `COC(=O)C=CCCc1coc(C=CCNC(=O)OC)n1`: 0.979; `COC(=O)CC=C[C@@H](C)[C@@H](C=NO[C@@H](C)c1cn([C@H](CO)Cc2ccccc2)nn1)NS(=O)(=O)c1ccc(C)cc1`: -1.16; `O=C(NN=C1C[C@@H](O)[C@@H](O)[C@@H]2[C@@H]3C(=O)N(C[C@@H]4CCCO4)C(=O)[C@@H]3CC[C@@H]12)OCc1ccccc1`: -2.17.
In the case of `CCOC(=O)C1=NO[C@@]2(C=C(Br)C3(OCCCO3)[C@H]3O[C@H]32)C1` it was 0.552; in that of `COCCNC(=O)OCC1CCCC2(CC(OC(=O)NCc3ccc4c(c3)OCO4)CC(CCC(=O)N[C@@H](C)C(=O)OC)O2)O1` (some centres undefined), 0.209; in that of `COc1ccc(COC(=O)NN=C2C[C@@H](O)[C@@H](O)[C@@H]3[C@@H]4C(=O)N(c5ccc(F)cc5F)C(=O)[C@@H]4CC[C@H]23)cc1`, 0.0067.
Next, `CC(CCN1CCCc2nc(C)c(C)cc21)=NOC(C)CN1CCCCc2nc(C)c(C)cc21` (centres undefined): 0.131.
In the case of `COC(=O)CC=C[C@@H](C)[C@@H](C=NOCC[C@@H]1C=C[C@H](OC(C)=O)[C@@H](COC(C)=O)O1)OC`, the composite z-score is 0.558.
In the case of `CC(CCN1CCCCc2nc(C)c(C)cc21)=NOC[C@@H](O)COCc1ccco1` it was -0.441; in that of `CCOC(=O)[C@H](Cc1ccccc1)NC(=O)CCC1CC(OC(=O)NCc2cccc3ccccc23)CC2(CCCC(COC(=O)NCc3cccc(C(F)(F)F)c3)O2)O1` (some centres undefined), -0.873; in that of `CCOC(=O)[C@H](CC(C)C)NC(=O)CCC1CC(OC(=O)NCCc2ccc(F)cc2)CC2(CCCC(COC(=O)NCCOc3ccccc3)O2)O1` (some centres undefined), 0.95.
Regarding `COC(=O)[C@H]1[C@@H](O)[C@@]2(O)c3ccccc3O[C@@]2(c2ccccc2)[C@@H]1c1ccccc1`, the composite z-score was 0.154.
In the case of `C#CCCCON=C1C[C@@H](O)[C@@H](O)[C@@H]2[C@@H]3C(=O)N(C(C)(C)C)C(=O)[C@@H]3CC[C@H]12` it was -0.396.
`CO[C@@H]1C=CCC(=O)N[C@@H](C)C(=O)OC[C@@H](OC)[C@H](C)CCCC(=O)OC[C@H]1C`: the composite z-score is -1.38.
As for `CON=C[C@@H](C)[C@H](OCc1ccccc1)C(C)C`, the composite z-score was -2.72.
As to `Cc1ccc(S(=O)(=O)n2c3ccccc3c3nnc(C(=O)c4ccccc4)nc32)cc1`, the composite z-score is -1.1.
In the case of `CC(C)CON=C1C[C@@H](O)[C@@H](O)[C@@H]2[C@@H]3C(=O)N(C4CCCCC4)C(=O)[C@@H]3CC[C@H]12` it was 0.603; in that of `CO[C@@H]1COC(=O)CC=C[C@@H](C)[C@H](OC)COC(=O)[C@@H](C)COC(=O)CC=C[C@H]1C`, 0.577.
`COC(=O)CC=C[C@@H](C)[C@@H](C=NO[C@@H](C)c1cn([C@H](CO)Cc2ccccc2)nn1)OC`: the composite z-score was -0.842.
Regarding `COC(=O)CC=C[C@@H](C)[C@@H](C=NOC[C@@H](O)[C@H]1O[C@@H]2OC(C)(C)O[C@@H]2[C@H]1O)NS(=O)(=O)c1ccc(C)cc1`, the composite z-score was -0.241.
In the case of `COc1ccc(O[C@H]2C=C[C@@H](c3ccccc3)O[C@@H]2COC(=O)CCC(C)=NOC(C)CN2CCCc3nc(C)c(C)cc32)cc1` (some centres undefined) it was -0.154.
Consider `CCOC(=O)NN=C1C[C@@H](O)[C@@H](O)[C@@H]2[C@@H]3C(=O)N(Cc4ccc5c(c4)OCO5)C(=O)[C@@H]3CC[C@H]12`, for which the composite z-score was 0.005.
With `CC(C)=NO[C@H](C)c1cn([C@H](CO)Cc2ccccc2)nn1`, the composite z-score is -0.784.
Turning to `CCOC(=O)[C@H](CC(C)C)NC(=O)CCC1CC(OC(=O)NCc2cccc3ccccc23)CC2(CCCC(COC(=O)NCCOc3ccccc3)O2)O1` (some centres undefined), the composite z-score is -0.785.
As to `CC(C)[C@@H](OCc1ccccc1)[C@H](C)C=NOC[C@@H](O)COCc1ccco1`, the composite z-score was -0.585.
